# High-throughput results deposited in PubChem by National Center for Advancing Translational Sciences (NCATS).
# BAZ2B block – qHTS Assay for Inhibitors of BAZ2B; Bromodomain adjacent to zinc finger domain protein 2B (Homo sapiens), Q9UIF8; AlphaScreen BAZ2B-H3K14Ac peptide displacement; Potency, µM (series often up to 114 µM), for the others: at the top dose activity change, negative = inhibition, hits mostly inhibitors; actives 4.4% (n = 360,000); AID 504333, 2011; also: potency is read from the fitted curve at half-maximal effect; % is scaled to controls: 0 for no effect and ±100 for the full control effect; nearly all actives have a fitted effect of over 60% in size
# Target sequence (Q9UIF8 whole entry, looked up, the tested form may be a part): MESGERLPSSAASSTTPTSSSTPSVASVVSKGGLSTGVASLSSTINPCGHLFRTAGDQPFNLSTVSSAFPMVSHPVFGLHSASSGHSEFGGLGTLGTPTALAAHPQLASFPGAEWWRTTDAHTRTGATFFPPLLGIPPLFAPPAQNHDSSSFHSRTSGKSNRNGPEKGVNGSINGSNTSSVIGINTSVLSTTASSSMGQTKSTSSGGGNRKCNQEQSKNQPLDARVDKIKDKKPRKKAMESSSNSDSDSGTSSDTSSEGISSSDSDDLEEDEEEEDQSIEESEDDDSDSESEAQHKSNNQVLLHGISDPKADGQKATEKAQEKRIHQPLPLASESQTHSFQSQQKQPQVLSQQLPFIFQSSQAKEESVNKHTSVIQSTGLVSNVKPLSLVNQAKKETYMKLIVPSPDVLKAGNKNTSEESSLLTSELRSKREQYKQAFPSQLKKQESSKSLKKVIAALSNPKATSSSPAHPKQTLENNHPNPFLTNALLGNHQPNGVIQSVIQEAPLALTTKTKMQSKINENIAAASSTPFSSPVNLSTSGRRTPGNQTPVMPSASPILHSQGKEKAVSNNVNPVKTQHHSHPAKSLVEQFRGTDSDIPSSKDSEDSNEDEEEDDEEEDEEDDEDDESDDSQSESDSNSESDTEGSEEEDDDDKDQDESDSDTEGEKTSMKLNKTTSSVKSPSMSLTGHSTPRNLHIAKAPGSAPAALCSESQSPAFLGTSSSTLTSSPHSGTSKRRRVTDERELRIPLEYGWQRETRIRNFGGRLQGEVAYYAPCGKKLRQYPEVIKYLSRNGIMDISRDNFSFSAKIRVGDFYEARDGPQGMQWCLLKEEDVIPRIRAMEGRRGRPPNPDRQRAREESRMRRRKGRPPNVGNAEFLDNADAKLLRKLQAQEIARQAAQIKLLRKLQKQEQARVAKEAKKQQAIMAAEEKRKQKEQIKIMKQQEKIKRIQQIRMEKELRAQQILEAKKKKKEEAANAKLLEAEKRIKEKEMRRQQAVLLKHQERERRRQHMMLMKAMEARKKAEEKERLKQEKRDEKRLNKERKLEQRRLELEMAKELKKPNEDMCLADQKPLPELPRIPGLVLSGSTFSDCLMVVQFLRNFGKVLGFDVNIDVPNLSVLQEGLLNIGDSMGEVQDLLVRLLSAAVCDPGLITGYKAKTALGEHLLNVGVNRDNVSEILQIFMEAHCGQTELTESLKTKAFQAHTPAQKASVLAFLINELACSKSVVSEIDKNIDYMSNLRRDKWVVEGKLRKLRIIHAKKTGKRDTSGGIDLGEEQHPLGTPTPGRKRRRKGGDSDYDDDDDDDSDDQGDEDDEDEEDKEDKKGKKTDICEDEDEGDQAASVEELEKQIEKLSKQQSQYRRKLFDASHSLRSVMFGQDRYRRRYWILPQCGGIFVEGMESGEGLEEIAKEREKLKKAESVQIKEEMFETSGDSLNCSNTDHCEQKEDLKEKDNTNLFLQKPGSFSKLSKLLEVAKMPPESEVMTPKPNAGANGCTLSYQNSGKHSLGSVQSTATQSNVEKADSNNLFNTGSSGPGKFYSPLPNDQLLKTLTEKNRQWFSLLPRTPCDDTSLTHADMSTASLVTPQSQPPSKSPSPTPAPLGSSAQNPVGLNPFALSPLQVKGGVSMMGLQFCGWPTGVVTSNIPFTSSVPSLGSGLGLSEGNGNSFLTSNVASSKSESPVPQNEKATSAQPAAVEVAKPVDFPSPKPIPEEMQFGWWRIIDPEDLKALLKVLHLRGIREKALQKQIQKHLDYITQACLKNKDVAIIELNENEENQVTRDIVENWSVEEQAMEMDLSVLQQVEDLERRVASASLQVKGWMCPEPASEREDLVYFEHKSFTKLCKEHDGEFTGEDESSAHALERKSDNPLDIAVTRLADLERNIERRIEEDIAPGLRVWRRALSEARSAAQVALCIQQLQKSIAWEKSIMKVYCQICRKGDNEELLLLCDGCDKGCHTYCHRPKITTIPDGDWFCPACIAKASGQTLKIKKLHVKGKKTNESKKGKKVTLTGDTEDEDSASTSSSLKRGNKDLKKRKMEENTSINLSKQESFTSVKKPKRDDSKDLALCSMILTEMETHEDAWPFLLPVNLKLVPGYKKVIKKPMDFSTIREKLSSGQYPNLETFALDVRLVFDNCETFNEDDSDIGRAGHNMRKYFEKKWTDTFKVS
#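 Compounds, titrated to a top concentration of 110 uM, were incubated 30 min at room temperature with preformed BAZ2B/acetyl-K14 H3 peptide complex (50 nM each). Proximity signal was measured by AlphaScreen after 20 min with beads.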
# JMJD2A Tudor inh – qHTS Assay for Inhibitors of JMJD2A-Tudor Domain; AlphaScreen JMJD2A-Tudor / H3K4me3 peptide binding; actives 4.4% (n = 390,000); Potency, µM (series often up to 114 µM), for the others: top-dose activity change, negative = inhibition, most hits filed as inhibitors; Lysine-specific demethylase 4A (Homo sapiens), O75164; also: potency is read from the fitted curve at half-maximal effect; % is scaled to controls: 0 for no effect and ±100 for the full control effect; nearly all actives have a fitted effect of over 50% in size
# HP1b chromo inh – HTS for Inhibitors of HP1-beta Chromodomain Interactions with Methylated Histone Tails | actives 0.56% (n = 390,000) | Potency, µM (top dose mostly 114 µM), without a hit: at the top dose activity change, negative = inhibition, most hits filed as inhibitors | Chromobox protein homolog 1 (Homo sapiens), P83916 | AlphaScreen HP1-beta / biotin-H3K9me3 peptide binding | AID 540317, 2011; also: potency is read from the fitted curve at half-maximal effect; nearly all actives have a fitted effect of over 70% in size
#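 AlphaScreen: HP1-beta (50 nM) preformed 30 min with biotin-H3(1-18)K9me3 peptide (50 nM) in PBS pH 7.4, 0.01% Tween-20. Compound added for 30 min at RT, then streptavidin donor/nickel chelate acceptor beads (10 ug/mL) for 30 min.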
# G9a block – qHTS Assay for Inhibitors of Histone Lysine Methyltransferase G9a; Histone-lysine N-methyltransferase EHMT2 (Homo sapiens), Q96KQ7; G9a H3K9 monomethylation, AlphaScreen, 2 h; Potency, µM (doses to about 102 µM), for the others: at the top dose activity, negative = inhibition, actives largely listed as inhibitors; actives 8.8% (n = 350,000); AID 504332, 2011; also: potency is read from the fitted curve at half-maximal effect; % is scaled to controls: 0 for no effect and ±100 for the full control effect; nearly all actives have a fitted effect of over 75% in size
#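 AlphaScreen read-out: biotin-H3K9 peptide (500 nM) methylation by 20 nM enzyme with 20 uM SAM, 2 h at room temperature after 15 min compound preincubation; anti-monomethyl H3K9 antibody plus donor/acceptor beads, 10 min dark.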
# PLK1 PBD block – qHTS for Inhibitors of PLK1-PDB (polo-like kinase 1 - polo-box domain): Primary Screen; Serine/threonine-protein kinase PLK1 (Homo sapiens), P53350; actives 2.8% (n = 360,000); Plk1 PBD binding of FITC phosphopeptide, fluorescence polarization; Potency, µM, for inactives: max response, negative = inhibition, usual class: inhibitors; AID 720504, 2013; also: potency is read from the fitted curve at half-maximal effect; series mostly up to about 57 µM; % is scaled to controls: 0 for no effect and ±100 for the full control effect; nearly all actives have a fitted effect of over 65% in size
# PI5P4Ka inh – qHTS for Inhibitors of phosphatidylinositol 5-phosphate 4-kinase (PI5P4K). Phosphatidylinositol 5-phosphate 4-kinase type-2 alpha (Homo sapiens), P48426. PI5P4Kalpha enzyme, ADP-Glo luminescence, 60 min; stronger effect = lower value. max response, %. actives 1.2% (n = 330,000). AID 652105, 2013; active = max response of -50% or lower; inconclusive = between -30% and -50%; inactive = -30% or higher; also: value at the top dose of about 77 µM; % is scaled to controls: 0 for no effect and ±100 for the full control effect
#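 Single end-point luminescence (ADP-Glo) quantified ADP from PI5P4Kalpha turnover; ATP 5 microM final, 1 h at RT, 0.1% CHAPS and 0.28 mM EGTA in HEPES pH 7.4.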
# The depositor's hits bear a star; ? = inconclusive; · = no result given; ! = not confirmed by another sample; [ ] = dose if it differs, or a comment. An excerpt weighted towards active compounds, which were near 12% of everything screened. Unless noted, calls follow the shape of the dose curve; as a rule, active = well fitted curve in the direction sought with a large enough effect; inconclusive = small, poorly fitted or top-dose-only effect, or another doubt; inactive = no such curve, though single readings can be large; an effect the other way counts as inactive or inconclusive.
SMILES,BAZ2B block,JMJD2A Tudor inh,HP1b chromo inh,G9a block,PLK1 PBD block,PI5P4Ka inh
CCOC(=O)c1ccc(N=Nc2c(C)c(C#N)c(O)[nH]c2=O)cc1,?,?,20%,?,-13%,?
CCCCN(Cc1cc2cc(C)ccc2[nH]c1=O)C(=O)c1cccc(Cl)c1,-2%,-7%,34%,2%[59 µM],·,·
Cc1ccc(S(=O)(=O)Oc2ccc(/C=C3\N=C(c4cccc(C)c4)OC3=O)cc2)cc1,-23%,-8%,16%,?,-1%,2
Cc1ccc2nsnc2c1N,0%,-9%,19%,·,-3%,-8
CCC(CC)C1=NN2C(=N)/C(=C/c3ccc(OC(=O)c4ccco4)cc3)C(=O)N=C2S1,-25%,?,27%,8%,30µM*,-18
Cc1c(NC(=O)COC(=O)CCC(=O)c2ccc(Cl)cc2)c(=O)n(-c2ccccc2)n1C,-8%,-25%[11.4 µM],-16%,2%,17µM*,-24
CC(=O)c1cccc(S(=O)(=O)N2CCC(C(=O)N(C)Cc3ccc(Cl)s3)CC2)c1,-2%,-25%,-2%,15%[0.501 µM],-2%,-8
CCC(C(=O)Nc1ccccc1C(=O)OC)n1c(C)c2cnn(-c3ccccc3)c(=O)c2c1C (stereo not drawn),-33%,?,15%,-29%[59 µM],·,·
COc1cc(/C=N/NC(=O)Cc2ccc(Br)cc2)cc(OC)c1O,3%,-2%,2%,50µM*,-10%,-5
COc1ccc(NC(=O)c2cc(-c3cccc(OC)c3)on2)cc1,·,1%,24%,-6%,-19%,0
CC(=O)c1ccc(N2CCN(S(=O)(=O)c3ccc4c(c3)CC(=O)N4)CC2)cc1,1%,-29%[229 µM],44%,·,-12%,-14
CCOc1cc(C(=S)N2CCOCC2)cc(Br)c1OS(=O)(=O)c1ccccc1,-32%,-16%,1%,28µM*,?,4
NC(Cc1c[nH]c2ccc(OCc3ccccc3)cc12)C(=O)O (stereo not drawn),?,?,5%,45µM*,-24%,-27
COc1cccc(Nc2nc(C#N)nc(NC3CCCC3)n2)c1,·,-3%,·,·,·,·
Cc1nnc(SCC(=O)c2cc(C)n(-c3ccc4c(c3)OCO4)c2C)s1,45µM*,?,-22%,?,-1%,·
O=c1c2c3nc4ccccc4nc3n(-c3ccc4c(c3)OCCO4)c2ncn1C1CCCC1,·,79µM*,42%,-5%[59 µM],-15%,-2
Cc1ccc(C)n1-c1ccc(-c2ccn[nH]2)cc1,-25%,-29%,-2%,?,-4%,0
Cc1ccc(NC(=O)CSc2nnc(N)s2)cc1S(=O)(=O)N1CCOCC1,-7%,-16%,7%,50µM*,-9%,-17
c1ccc(-c2cc(-c3ccccc3)on2)cc1,3%,-20%[11.4 µM],1%,23%,13µM*,-26
CN1CCN(CCOc2ccc(-c3ccccc3)cc2)CC1,?,-35%,10%,50µM*,-2%,-2
CCOC(=O)c1ccc(NC(=O)c2cccc(S(=O)(=O)N3CCOCC3)c2)cc1,·,-18%,5%,-2%[59 µM],-23%,-12
OC(CNCC1(N2CCCCC2)CCCCC1)COc1ccc(Cl)cc1Cl (stereo not drawn),-31%,2.8µM*,?,50µM*,-7%,10
O=C(CN1CCOCC1)Nc1ccc(Oc2ccc(NC(=O)CN3CCOCC3)cc2)cc1,-3%,-4%,24%,11µM*,-3%,·
O=[N+]([O-])c1ccc(N=Nc2c(Cl)cc(O)cc2Cl)cc1,8.9µM*,11µM*,13µM*,10µM*,?,-5
Nc1ncnc2c1ncn2[C@@H]1O[C@H](COP(=O)(O)OP(=O)(O)OP(=O)(O)OP(=O)(O)OC[C@@H]2O[C@H](n3cnc4c(N)ncnc43)[C@@H](O)[C@H]2O)[C@@H](O)[C@H]1O,·,·,·,25µM*!,·,·
SMILES,BAZ2B block,JMJD2A Tudor inh,HP1b chromo inh,G9a block,PLK1 PBD block,PI5P4Ka inh
O=C(c1csnn1)N1CCC2(CC1)CN(c1cccc(-c3ccccc3)c1)C2,·,·,·,6%[12.7 µM],·,·
O=C(O)c1cc(NN=C2c3ccccc3-c3ccccc32)ccc1Cl,?,-33%,-6%[57 µM],45µM*,?,1
COC(=O)c1sc(N2C(=O)c3oc4cc(C)c(C)cc4c(=O)c3C2c2ccccc2F)nc1C (stereo not drawn),-28%,-1%,34%,-10%[59 µM],·,·
O=C(NCc1ccccc1Cl)C1CCCN(C(=O)c2cnn(-c3ccccc3)c2-n2cccc2)C1 (stereo not drawn),-14%,-29%,-5%,4%[59 µM],·,·
Cc1cccc(OCC(=O)Nc2ncn[nH]2)c1C,50µM*,-26%,32%,-48%[59 µM],-11%,-6
C=CCNC(=S)N/N=C(\C)c1ccccn1,4.5µM*,45µM*,31%,-2%,-10%,·
Oc1c(N=NC(=S)Nc2ccccc2F)c2ccccc2n1Cc1ccccc1F,-32%,?,?,11µM*,-1%,9
Cc1ccc(-n2ncc3c(N4CCN(c5ccc(F)cc5)CC4)ncnc32)cc1,-1%,6%,53%,-6%[59 µM],·,·
CN(C(=O)c1cccc(NC(=O)Cc2cccc(NC(=O)C3CCN(C(=O)C4CCCC4)CC3)c2)c1)C1CC1,·,-7%,44%,·,-6%,2
CCOc1cc(N2CCOCC2)c(OCC)cc1NC(C)C(=O)N1CCN(CC)CC1 (stereo not drawn),10µM*,0.35µM*,?,4µM*,?,?
CCCCc1ccc(NC(=S)Nc2ccc(Nc3ccc(OC)cc3)cc2)cc1,14µM*,28µM*,?,13µM*,15µM*,3
O=c1c2c(-c3ccccc3)csc2ncn1/N=C/c1c2ccccc2cc2ccccc12,?,-28%,8%,?,-1%,·
COc1ccc(-n2ccn3c(CC(C)(C)CC(=O)O)nnc3c2=O)cc1,-3%,-13%,24%,-31%[59 µM],·,·
O=C(CCCN1C(=O)S/C(=C\C=C\c2ccccc2)C1=O)Nc1ccc(C(=O)O)cc1,56µM*,-19%,1%,?,?,-2
CCOc1ccccc1CN1CCC(O)CC1,?,5.6µM*,?,-24%[12.7 µM],-6%,·
CCOC(=O)CNC(c1ccccc1)c1cc(Br)ccc1NC(=O)c1ccc(Cl)cc1 (stereo not drawn),2%,-10%,21%,-1%[59 µM],·,·
CCOC(=O)C1=C(CS(=O)(=O)c2ccc(Br)cc2)NC(=O)NC1c1ccccc1 (stereo not drawn),-12%,-18%,30%,-18%[59 µM],·,·
Cc1[nH]c(=O)[nH]c(=O)c1/C=N/NC(=O)[C@H](C)N,50µM*,56µM*,33%,?,-19%,-28
Cc1ccc(S(=O)(=O)NCC(C)n2nc(C)nc2C)cc1 (stereo not drawn),-17%,-14%,-3%,4%,-4%,0
